Compound activity from PubChem.
An excerpt weighted towards active compounds, which were near 14% of everything screened.
4MU fluor – qHTS Assay for Spectroscopic Profiling in 4-MU Spectral Region; compound autofluorescence, 340/450 nm, 4-MU equivalents; active compounds read high; max dye-equivalent concentration, M; hit rate 11% among 59,000; AID 589, 2007; in the data active = max dye-equivalent concentration above about 10 nM; inconclusive = mostly about 1.1 nM to 9.6 nM
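Compounds in 100 mM Tris, pH 8.0, sat 15 min at room temperature before fluorescence was read at 340 nm excitation/450 nm emission; a per-plate six-point 4-MU standard curve converted signals to dye-equivalent concentration at each compound concentration.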
HADH2 inhib – qHTS Assay for Inhibitors of HADH2 (Hydroxyacyl-Coenzyme A Dehydrogenase, Type II). recombinant HADH2, NADH fluorescence, beta-hydroxybutyryl-CoA. 3-hydroxyacyl-CoA dehydrogenase type-2 (Homo sapiens), Q99714. hit rate 3.4% among 73,000. Potency, µM (highest dose often 57.1 µM), actives largely listed as inhibitors; also: nearly all actives have a fitted effect of over 60% in size
Target sequence (Q99714 whole entry, looked up, one chain of several): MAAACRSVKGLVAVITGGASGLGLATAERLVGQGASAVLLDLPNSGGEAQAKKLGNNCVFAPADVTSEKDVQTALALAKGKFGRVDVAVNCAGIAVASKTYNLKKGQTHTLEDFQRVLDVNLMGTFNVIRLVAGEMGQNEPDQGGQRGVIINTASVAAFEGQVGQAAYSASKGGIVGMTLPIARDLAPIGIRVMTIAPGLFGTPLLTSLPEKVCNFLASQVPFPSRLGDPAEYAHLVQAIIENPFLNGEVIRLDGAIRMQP
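20 nM HADH2 + cpd, 15 min RT; add 1 mM NAD+/90 uM beta-hydroxybutyryl-CoA; kinetic fluorescence 360/450 nm, 4 min. Tris-HCl pH 9.0, 0.01% Tween-20.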
HSD17B inhib – qHTS Assay for Inhibitors of HSD17B4, hydroxysteroid (17-beta) dehydrogenase 4. recombinant HSD17B10, NADH fluorescence kinetic. Potency, µM (highest dose often 57.1 µM), usual class: inhibitors. hit rate 7.6% among 75,000. 3-hydroxyacyl-CoA dehydrogenase type-2 (Homo sapiens), Q99714;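 also: the protocol describes HADH2 (HSD17B10) and not the HSD17B4 of the title; nearly all actives have a fitted effect of over 70% in size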
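20 nM HADH2, pH 9.0 Tris/Tween; cpd preinc 15 min RT; start w/ 1 mM NAD+ + 90 uM b-hydroxybutyryl-CoA; kinetic fluor ex360/em450 q30s x 4 min; delta last-first.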
A350 autofl – qHTS Assay for Spectroscopic Profiling in A350 Spectral Region | Compound autofluorescence, 340/450 nm, Alexa 350 dye-equivalents; active compounds read high | max dye-equivalent concentration, M | hit rate 11% among 59,000 | AID 590, 2007; in the data active = max dye-equivalent concentration above about 10 nM; inconclusive = mostly about 1.1 nM to 9.6 nM
CRE Fsk mod – Cell signaling CRE-BLA (Fsk stim); CHO CRE-bla reporter (cAMP response element driving beta-lactamase), forskolin EC10, beta-lactamase ratio; Potency, µM (top dose mostly 38.2 µM), actives largely listed as activators; hit rate 2.5% among 71,000; AID 662, 2007; active = well fitted activation curve with a large enough effect in the signal ratio, with a control signal flat, not every such curve was filed as active; inconclusive = small, poorly fitted or top-dose-only effect, or effect the other way, or a change in a side signal; the % refers to the signal ratio
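CRE-bla CHO cells stimulated with EC10 NKH 477 (water-soluble forskolin) and compound titrations, 3 h at 37C; beta-lactamase read with CCF4 after 2 h at room temperature. Activity from 460/530 nm emission ratio, AC50 values for positive or negative modulation.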
AID923 – qHTS Assay for Allosteric/Competitive Inhibitors of Caspase-1: Spectroscopic Profiling in AFC Spectral Region. compound fluorescence, AFC spectral region (405/520 nm). Potency, µM (highest dose often 57.5 µM), hits mostly activators. hit rate 1.1% among 75,000. AID 923, 2007
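Baseline compound fluorescence (AFC region, 405 nm ex/520 nm em) taken from the intercept of kinetic reads with 50 nM caspase-1 and 5 uM Ac-WEHD-AFC; normalized to an on-plate AFC standard curve; compounds titrated up to 57 uM.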
Of the large screens only hits and unclear results are named; the others gave an inactive call. Unless noted, calls follow the shape of the dose curve; as a rule, active = well fitted curve in the direction sought with a large enough effect; inconclusive = small, poorly fitted or top-dose-only effect, or another doubt; inactive = no such curve, though single readings can be large; an effect the other way counts as inactive or inconclusive.

COc1cccc(C2=NOC(C(=O)NCc3ccc(F)cc3)C2)c1 (stereo unspecified)	CRE Fsk mod 12.6µM
COC(=O)c1ccc(C23CC4(C2)[C@H](CN(Cc2ccc(C(F)(F)F)cc2)[C@@H]4c2ccccc2)C3c2ccc(C(F)(F)F)cc2)cc1 (stereo partly specified)	HSD17B inhib 15.8µM (no result: 4MU fluor, HADH2 inhib, A350 autofl, CRE Fsk mod)
CCOC(=O)c1ccc(CSc2n[nH]c(C)n2)o1	none (no result: 4MU fluor, A350 autofl)
N#Cc1nc(-c2cccs2)oc1NCc1ccccc1	4MU fluor 4.86e-07M, A350 autofl 5.65e-07M (no result: HADH2 inhib, HSD17B inhib, CRE Fsk mod, AID923)
CCOCCN1CCN(c2c3c(nc4cc(-c5ccc(F)cc5)nn24)CCC3)CC1	4MU fluor 1e-08M, A350 autofl 1.1e-08M
Cc1ccc2[nH]c(=O)c3cc(C(=O)NCCN4CCN(C)CC4)sc3c2c1	HSD17B inhib 25.1µM (no result: 4MU fluor, A350 autofl)
COc1ccc(CCn2nnnc2C(C(C)C)N2CCN(c3ncccn3)CC2)cc1OC (stereo unspecified)	A350 autofl inconclusive
COc1ccc(Cc2nn3c(-c4ccccc4Br)nnc3s2)cc1	none
Cc1nn(-c2ccc(F)cc2)c2sc(C(=O)OC3CCOC3=O)cc12 (stereo unspecified)	4MU fluor 3.14e-07M, HSD17B inhib 25.1µM, A350 autofl 4.65e-07M, CRE Fsk mod inconclusive
CC(C)(C)NC(=O)CN(C(=O)CS(=O)CC(=O)Nc1ccc(F)cc1)c1ccccc1 (stereo unspecified)	none
Cc1cccc(C)c1[N+](=O)[O-]	none (no result: 4MU fluor, A350 autofl)
CCc1cc(=O)oc2cc(C)cc(O)c12	none (no result: 4MU fluor, A350 autofl)
CCc1nc(N2CCCCC2C)c2oc3ccccc3c2n1 (stereo unspecified)	CRE Fsk mod 2.5µM
CCOc1cc(N2CCOCC2)c(OCC)cc1NC1=NCCCCC1	none
CC(C)C[C@@H](CC(=O)N[C@@H](CCC(=O)O)CC(=O)O)NC(=O)[C@@H]1CCCC[C@H]1NC(=O)C[C@H](CCCN)NC(=O)C[C@H](Cc1c[nH]c2ccccc12)NC(=O)[C@@H]1CNCC[C@H]1N	none (no result: 4MU fluor, HSD17B inhib, A350 autofl, AID923)
CCOC(=O)C1=C(CSc2n[nH]c(N)n2)NC(=O)NC1C (stereo unspecified)	4MU fluor 1.7e-08M, A350 autofl 2.2e-08M
O=C(CSCc1nc2ccccc2[nH]1)N1CCN(c2ccc(F)cc2)CC1	4MU fluor 1.32e-08M, HADH2 inhib inconclusive, A350 autofl 1.38e-08M
COc1ccc(NC(=O)CC(NCCc2ccccc2)C(=O)O)c(OC)c1 (stereo unspecified)	A350 autofl inconclusive, CRE Fsk mod inconclusive
CCOC(=O)/C=C1\CC(=O)Nc2cc(C)c(C)cc2N1	4MU fluor inconclusive, HSD17B inhib inconclusive, A350 autofl 1e-08M
N#Cc1nc(-c2ccccc2F)oc1NCc1cccc2c1OCO2	HSD17B inhib 13µM, CRE Fsk mod inconclusive
COc1ccccc1CNc1ncnc2c1nnn2Cc1ccccc1	none
FC(F)(F)c1ccc(N2CCOCC2)c(NC2=NCCCCC2)c1	4MU fluor 1.04e-08M, A350 autofl 1.28e-08M, CRE Fsk mod inconclusive
O=C(CNS(=O)(=O)c1cccs1)N1CCc2ccccc2C1	4MU fluor 4.5e-08M, A350 autofl 9.5e-08M
COc1ccc(-c2nc(C#N)c(NCc3ccccc3Cl)o2)cc1OC	4MU fluor inconclusive, HADH2 inhib 31.6µM, HSD17B inhib 25.1µM, A350 autofl inconclusive, CRE Fsk mod inconclusive
CCC(=O)Oc1ccc(-c2nc(-c3cccnc3)no2)cc1	4MU fluor inconclusive, A350 autofl inconclusive
Cc1noc(C)c1CSc1nc2ccccc2n1CCc1ccccc1	none
COc1cccc(-c2nnc3sc(C4CCCCC4)nn23)c1	none (no result: HADH2 inhib, HSD17B inhib, CRE Fsk mod, AID923)
COc1ccc(C2Oc3cc(OC)cc(OC)c3CC2O)cc1 (stereo unspecified)	none (no result: 4MU fluor, HADH2 inhib, A350 autofl, CRE Fsk mod)
Cn1cccc1C(=O)N1CCC[C@@]2(CCN(c3ccccc3)C2)C1	none
CCc1nnc2sc(-c3ccc(NC(=O)CSc4ccc(Cl)cc4)cc3)nn12	4MU fluor 1.11e-08M, A350 autofl 1.06e-08M, CRE Fsk mod inconclusive
C[N+]1(NCC[N@@+]2(C)CCc3ccccc3C2)CCCCC1	none
